Experiment [1] can be described thus: S16 Schwann cell viability assay (CellTiter-Glo assay) (AID 624031).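 Note: native untransfected S16 rat Schwann cells; nearly all actives have a fitted effect of over 70% in size.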 Put shortly:
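Counter-screen for cytotoxicity: parental S16 rat Schwann cells lacking the PMP22 reporters, treated 24 h with compound, viability from cellular ATP by CellTiter-Glo luminescence, normalized to DMSO (0%) and no-cell wells.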

In another experiment the test system is AA1029. As to the kind of experiment: qHTS profiling for inhibitors of Plasmodium falciparum proliferation (AID 504749). Note: nearly all actives have a fitted effect of over 60% in size. Note: potency is the fitted concentration of half-maximal effect. The note with it: P. falciparum in erythrocytes, SYBR Green DNA, 72 h; series mostly up to 28.7 µM. Put shortly: (§1)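 Readout was DNA-dye fluorescence from lysed cultures, ex 485/em 535 nm. Parasitized red cells had grown 72 h with compound; data scaled between 0.29 uM artemisinin and DMSO wells and corrected using vehicle-only plates.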
A general note: qHTS replaces the single test concentration by a dilution series.

Another experiment concerns ATS189. The experiment is described as above. As to conditions: P. falciparum in erythrocytes, SYBR Green DNA, 72 h; series mostly up to 28.7 µM. Put shortly:
as §1

The test system of another experiment is CP194. The description is as above. The note with it: P. falciparum in erythrocytes, SYBR Green DNA, 72 h; series mostly up to 28.7 µM. Put shortly: as §1
The test system of the next experiment is CP203. The description is as above. The note with it: P. falciparum in erythrocytes, SYBR Green DNA, 72 h; series mostly up to 28.7 µM. Put shortly: as §1
Another experiment concerns CP237. Described as above. The note with it: P. falciparum in erythrocytes, SYBR Green DNA, 72 h; series mostly up to 28.7 µM. Put shortly:
as §1

The next experiment relates to CP247. The experiment is described as above. As to conditions: P. falciparum in erythrocytes, SYBR Green DNA, 72 h; series mostly up to 28.7 µM. Put shortly:
as §1

Another experiment deals with CP250. The description is as above. As to conditions: P. falciparum in erythrocytes, SYBR Green DNA, 72 h; series mostly up to 12.8 µM. Put shortly: as §1
The subject of a further experiment is CP268. Described as above. The note with it: P. falciparum in erythrocytes, SYBR Green DNA, 72 h; series mostly up to 28.7 µM. Put shortly:
as §1

In another experiment the test system is CP325. The experiment is described as above. The note with it: P. falciparum in erythrocytes, SYBR Green DNA, 72 h; series mostly up to 28.7 µM. Put shortly:
as §1

A further experiment deals with Dd2. The description is as above. The note with it: P. falciparum in erythrocytes, SYBR Green DNA, 72 h; series mostly up to 28.7 µM. Put shortly:
as §1

The next experiment concerns GB4. The description is as above. As to conditions: P. falciparum in erythrocytes, SYBR Green DNA, 72 h; series mostly up to 28.7 µM. Put shortly: as §1
A further experiment has as its system JCK. The description is as above. As to conditions: P. falciparum in erythrocytes, SYBR Green DNA, 72 h; series mostly up to 28.7 µM. Put shortly: as §1
Another experiment deals with P93_24. The description is as above. The note with it: P. falciparum in erythrocytes, SYBR Green DNA, 72 h; series mostly up to 28.7 µM. Put shortly: as §1
A further experiment concerns P94_40. The description is as above. The note with it: P. falciparum in erythrocytes, SYBR Green DNA, 72 h; series mostly up to 28.7 µM. Put shortly:
as §1

The test system of a further experiment is PC15. The description is as above. The note with it: P. falciparum in erythrocytes, SYBR Green DNA, 72 h; series mostly up to 28.7 µM. Put shortly: as §1
Another experiment deals with PC26. The experiment is described as above. The note with it: P. falciparum in erythrocytes, SYBR Green DNA, 72 h; series mostly up to 28.7 µM. Put shortly: as §1
The next experiment deals with PC49. Described as above. The note with it: P. falciparum in erythrocytes, SYBR Green DNA, 72 h; series mostly up to 28.7 µM. Put shortly:
as §1

Another experiment relates to TAB109. The description is as above. As to conditions: P. falciparum in erythrocytes, SYBR Green DNA, 72 h; series mostly up to 12.8 µM. Put shortly: as §1
The next experiment concerns TAB113. Described as above. The note with it: P. falciparum in erythrocytes, SYBR Green DNA, 72 h; series mostly up to 28.7 µM. Put shortly:
as §1

Records with an inconclusive call do not appear. Active and inactive are the calls of the source. Calls come from the whole dose curve; as a rule, active = well fitted curve in the direction sought with a large enough effect; inconclusive = small, poorly fitted or top-dose-only effect, or another doubt; inactive = no such curve, though single readings can be large; an effect the other way counts as inactive or inconclusive.

As to `CN[C@@H](C)[C@H]1CC[C@@H](N)[C@@H](O[C@@H]2[C@@H](O)[C@@H](O[C@H]3OC[C@@](C)(O)[C@@H](NC)[C@@H]3O)[C@H](N)C[C@@H]2N)O1` (tested in a mixture with another compound), the Potency entry (in experiment [1]; in the experiment on AA1029; with ATS189; in the experiment with CP194; in the experiment on CP203; with CP237) was “inactive” throughout. Moreover, the Potency result in the experiment on CP247, with CP250, in the experiment on CP268, in the experiment with CP325, in the experiment with Dd2 and with GB4 was “inactive” in each case. The Potency entry with JCK, with P93_24, with P94_40, with PC15, in the experiment with PC26 and in the experiment with PC49 was “inactive” in each case. Besides, the Potency entry with TAB109 and with TAB113 was “inactive” each time.

As to `CN(C)[C@@H]1C(=O)C(C(N)=O)=C(O)[C@]2(O)C(=O)C3=C(O)c4c(O)ccc(Cl)c4[C@](C)(O)[C@H]3C[C@@H]12`, the Potency result (in experiment [1]; in the experiment with AA1029; in the experiment with ATS189; in the experiment with CP194; in the experiment on CP203; with CP237) was “inactive” each time. In addition, the Potency entry in the experiment with CP247, in the experiment on CP250, in the experiment on CP268, with CP325, with GB4 and in the experiment on JCK was “inactive” each time. Besides, the Potency result in the experiment with P93_24, in the experiment on P94_40, with PC15, with PC26, in the experiment with PC49 and in the experiment on TAB109 was “inactive” each time. For the same molecule, the Potency entry in the experiment with TAB113 is “inactive”.

For `CC1=C2[C@@H]3OC(=O)[C@@H](C)[C@@H]3CC[C@]2(C)C=CC1=O`, the Potency entry (in experiment [1]; in the experiment with CP194; in the experiment with CP203; in the experiment with CP237; with CP268; in the experiment with CP325) was “inactive” each time. Also, the Potency entry in the experiment on Dd2, in the experiment with GB4, in the experiment on JCK, with P94_40, with PC15 and in the experiment with PC26 was “inactive” throughout. In addition, in the experiment with PC49, the Potency entry was “inactive”.

For `CN(C)C(=O)Oc1cc(OC(=O)N(C)C)cc([C@@H](O)CNC(C)(C)C)c1`, the Potency entry (in experiment [1]; in the experiment with AA1029; with ATS189; in the experiment on CP194; in the experiment with CP203; in the experiment on CP237) was “inactive” in each case. The Potency entry in the experiment on CP247, in the experiment on CP250, with CP268, in the experiment with CP325, in the experiment with Dd2 and with GB4 was “inactive” throughout. Also, the Potency entry in the experiment with JCK, in the experiment on P93_24, in the experiment with P94_40, in the experiment on PC15, with PC26 and with PC49 was “inactive” each time. The Potency result with TAB109 and with TAB113 was “inactive” in each case.

Turning to `CCN[C@]1(c2cccs2)CCCCC1=O`, the Potency entry (in [1]; in the experiment with AA1029; in the experiment on ATS189; with CP194; with CP203; with CP247) was “inactive” throughout. Further, the Potency entry in the experiment on CP250, in the experiment with CP268, with CP325, with Dd2, with JCK and with P93_24 was “inactive” in each case. The Potency entry with PC15, in the experiment with PC26, in the experiment on PC49, in the experiment with TAB109 and in the experiment with TAB113 was “inactive” in each case.

For the molecule `CC(C)N(CC[C@@](C(N)=O)(c1ccccc1)c1ccccn1)C(C)C`, the Potency entry (in [1]; in the experiment on AA1029; in the experiment on ATS189; in the experiment on CP194; in the experiment on CP203; in the experiment on CP237) was “inactive” each time. Further, the Potency entry in the experiment with CP247, with CP250, with CP268, with CP325, in the experiment with Dd2 and in the experiment on JCK was “inactive” in each case. In addition, the Potency entry in the experiment with P93_24, in the experiment with P94_40, in the experiment on PC15, in the experiment with PC26, with PC49 and with TAB109 was “inactive” each time. In the experiment on TAB113, the Potency result is “inactive”.

Turning to `Clc1ccc([C@@H](OCCN2CCCCC2)c2ccccc2)cc1`, the Potency is 3.16 µM (active) with ATS189; 4.47 µM (active) in the experiment with Dd2; 5.73 µM (active) in the experiment with GB4; 3.55 µM (active) with P93_24; 3.55 µM (active) with P94_40; 3.16 µM (active) with PC15. Besides, the Potency result in the experiment with CP237 and with CP250 was “inactive” in each case.

(Values after PubChem BioAssay (NCATS).)
